Compounds without any hit were thinned out: in the full panel of roughly 83,000, 20% have a hit.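 Activity criterion: percent growth below 10, measured after cells in 96-well plates were exposed to a single compound concentration for 48 hours.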 A number with no mark means an inactive call. Activity calls are given as the source filed them.

Among the test systems are HCT-15 colon; HT29 colon; SNB-75 CNS; SNB-19 CNS; U251 CNS; PC-3 prostate; SK-MEL-5 melanoma; UACC-62 melanoma; LOX IMVI melanoma; SK-MEL-28 melanoma; EKVX NSCLC; SN12C renal; UO-31 renal; TK-10 renal; ACHN renal; CAKI-1 renal; A498 renal; CCRF-CEM leukemia; MOLT-4 leukemia.
Common to all, as to test: NCI-60 one-dose screen, 48 h (100 = growth as untreated, 0 = no growth, -100 = all killed)
Holding throughout (conditions): 10 µM unless noted

For `Cc1cn(-c2cc(NC(=O)c3ccc(C)c(Nc4nccc(-c5cccnc5)n4)c3)cc(C(F)(F)F)c2)cn1`, the growth was 22.8% with HCT-15 colon; 17.4% with HT29 colon; 55.7% with SNB-75 CNS; 69.9% in the assay with SNB-19 CNS; 37.5% in the assay with U251 CNS; 26% with PC-3 prostate. Besides, the growth in the assay with SK-MEL-5 melanoma is -22.5% (active); in the assay with UACC-62 melanoma, 9.88% (active); in the assay with LOX IMVI melanoma, 44.1%; in the assay with SK-MEL-28 melanoma it was -27.1% (active); in the assay with EKVX NSCLC, 69.6%; in the assay with SN12C renal, 66.9%. Also, the growth with UO-31 renal was -3.45% (active); in the assay on TK-10 renal it was 75.1%; in the assay on ACHN renal, 55.8%; with CAKI-1 renal, 50.6%; in the assay on A498 renal it was 82.2%; with CCRF-CEM leukemia, 36.2%. In the assay on MOLT-4 leukemia, the growth was 42.9%.
For `Cc1cc(C(=O)Nc2cc(Oc3ccc4nc(NC(=O)C5CC5)cn4n3)ccc2C)n(C)n1`, the growth in the assay on HCT-15 colon was 44.1%; with HT29 colon, 4.61% (active); in the assay with SNB-75 CNS, 7.99% (active); in the assay on SNB-19 CNS, 33.5%; in the assay with U251 CNS, 13.3%; in the assay on PC-3 prostate, 49.8%. The growth was 23.6% in the assay with SK-MEL-5 melanoma; -16.9% (active) in the assay with UACC-62 melanoma; -20.1% (active) with LOX IMVI melanoma; 0.461% (active) in the assay with SK-MEL-28 melanoma; 58.8% with EKVX NSCLC; 37.8% in the assay with SN12C renal. For the same compound, the growth was 14.4% in the assay with UO-31 renal; 27.4% in the assay on TK-10 renal; 37.3% with ACHN renal; 23.8% in the assay on CAKI-1 renal; -39.2% (active) with A498 renal; 29.9% in the assay with CCRF-CEM leukemia. Further, the growth with MOLT-4 leukemia is 32.6%.
Take `CC(C)NC[C@@H](C(=O)N1CCN(c2ncnc3c2[C@H](C)C[C@H]3O)CC1)c1ccc(Cl)cc1`: the growth with HCT-15 colon is 71.2%; with HT29 colon, 27.4%; with SNB-75 CNS, 8.53% (active); in the assay with SNB-19 CNS, 26.7%; with U251 CNS, 28.4%; with PC-3 prostate, 33%. Moreover, the growth in the assay with SK-MEL-5 melanoma was 72.4%; with UACC-62 melanoma it was 44.6%; in the assay on LOX IMVI melanoma, 66.8%; with SK-MEL-28 melanoma it was 55.6%; with EKVX NSCLC, 72%; with SN12C renal, 64.4%. For the same compound, the growth with UO-31 renal is 53.7%; in the assay on TK-10 renal, 32.2%; with ACHN renal, 68.7%; with CAKI-1 renal it was 45.1%; with A498 renal, -21.7% (active); in the assay with CCRF-CEM leukemia, 22.5%. For the same compound, the growth in the assay on MOLT-4 leukemia is 23.3%.
As for `Cc1cc(Nc2ncc(Cl)c(Nc3ccccc3S(=O)(=O)C(C)C)n2)c(OC(C)C)cc1C1CCNCC1`, the growth was -86.4% (active) in the assay with HCT-15 colon; -88.1% (active) in the assay with HT29 colon; -98.1% (active) with SNB-75 CNS; -94.9% (active) with SNB-19 CNS; -100% (active) in the assay on U251 CNS; -92.2% (active) in the assay with PC-3 prostate. In addition, the growth in the assay with SK-MEL-5 melanoma is -98.9% (active); in the assay on UACC-62 melanoma, -95.1% (active); with LOX IMVI melanoma, -90.7% (active); in the assay on SK-MEL-28 melanoma, -99.3% (active); in the assay with EKVX NSCLC, -87.6% (active); in the assay on SN12C renal it was -87.2% (active). Moreover, the growth is -96.4% (active) in the assay on UO-31 renal; -96.1% (active) with TK-10 renal; -100% (active) in the assay on ACHN renal; -99.5% (active) in the assay with CAKI-1 renal; 40.2% in the assay on A498 renal; -47.5% (active) in the assay with CCRF-CEM leukemia. For the same compound, the growth in the assay with MOLT-4 leukemia is -59.9% (active).
Regarding `C=CC(=O)Nc1cc(Nc2nccc(-c3cn(C)c4ccccc34)n2)c(OC)cc1N(C)CCN(C)C`, the growth in the assay with HCT-15 colon was -63.9% (active); with HT29 colon, -61.2% (active); in the assay with SNB-75 CNS, -6.88% (active); in the assay with SNB-19 CNS it was -7.94% (active); in the assay on U251 CNS it was -72.7% (active); in the assay with PC-3 prostate it was -52.6% (active). Moreover, the growth is -96.5% (active) in the assay with SK-MEL-5 melanoma; -68.8% (active) with UACC-62 melanoma; -84.6% (active) in the assay on LOX IMVI melanoma; -87.2% (active) with SK-MEL-28 melanoma; -46.2% (active) in the assay with EKVX NSCLC; -59.3% (active) in the assay with SN12C renal. Moreover, the growth was -83.2% (active) in the assay with UO-31 renal; -17.1% (active) with TK-10 renal; -95.4% (active) in the assay on ACHN renal; -86.4% (active) in the assay with CAKI-1 renal; -58.3% (active) with A498 renal; -17.1% (active) with CCRF-CEM leukemia. Also, in the assay with MOLT-4 leukemia, the growth was -52.7% (active).
For the compound `CCOc1cc2ncc(C#N)c(Nc3ccc(F)c(Cl)c3)c2cc1NC(=O)/C=C/CN(C)C`, the growth in the assay with HCT-15 colon is -31.1% (active); in the assay with HT29 colon it was -35.3% (active); in the assay on SNB-75 CNS, -98.5% (active); in the assay on SNB-19 CNS, -26.6% (active); with U251 CNS, -70.9% (active); with PC-3 prostate it was -1.37% (active). In addition, the growth with SK-MEL-5 melanoma was -94.5% (active); in the assay with UACC-62 melanoma, -46.7% (active); with LOX IMVI melanoma it was -72.3% (active); in the assay with SK-MEL-28 melanoma, -75.4% (active); with EKVX NSCLC it was -22% (active); with SN12C renal it was -51.7% (active). The growth is -92.2% (active) with UO-31 renal; -75.9% (active) with TK-10 renal; -94.3% (active) with ACHN renal; -59.6% (active) with CAKI-1 renal; -3.54% (active) in the assay with A498 renal; 0.208% (active) in the assay on CCRF-CEM leukemia. Further, in the assay with MOLT-4 leukemia, the growth was -26% (active).
In the case of `O=C1NC(=O)[C@@H](c2cn3c4c(cccc24)CCC3)[C@@H]1c1c[nH]c2ccccc12`, the growth in the assay with HCT-15 colon is 16.8%; in the assay on HT29 colon, 0.272% (active); with SNB-75 CNS it was 5.51% (active); in the assay on SNB-19 CNS, 27.3%; in the assay with U251 CNS, 8.44% (active); in the assay with PC-3 prostate it was 21.1%. Besides, the growth in the assay with SK-MEL-5 melanoma was 3.82% (active); in the assay on UACC-62 melanoma it was 33.9%; in the assay with LOX IMVI melanoma it was 19.2%; in the assay on SK-MEL-28 melanoma it was 61.3%; with EKVX NSCLC, 31.4%; in the assay with SN12C renal it was 31.1%. Also, the growth was 45.9% in the assay with UO-31 renal; 43% with TK-10 renal; 35.7% in the assay with ACHN renal; 27% in the assay on CAKI-1 renal; 11.8% with A498 renal; 20.9% in the assay with CCRF-CEM leukemia. The growth with MOLT-4 leukemia is 18.6%.
As for `COc1ccc(-c2ccc3c(N4CCOC[C@@H]4C)nc(N4CCOC[C@@H]4C)nc3n2)cc1CO`, the growth in the assay with HCT-15 colon is 6.93% (active); in the assay on HT29 colon, 6.32% (active); in the assay on SNB-75 CNS, -44.9% (active); in the assay with SNB-19 CNS, 9.71% (active); in the assay on U251 CNS, 7.15% (active); in the assay on PC-3 prostate, 9.37% (active). For the same compound, the growth is -26.8% (active) in the assay with SK-MEL-5 melanoma; -32.3% (active) in the assay with UACC-62 melanoma; 1.2% (active) in the assay with LOX IMVI melanoma; -17.1% (active) in the assay with SK-MEL-28 melanoma; 7.48% (active) in the assay on EKVX NSCLC; 9.9% (active) in the assay with SN12C renal. Further, the growth in the assay on UO-31 renal was -13% (active); in the assay with TK-10 renal, -30.8% (active); in the assay with ACHN renal it was 5.54% (active); in the assay with CAKI-1 renal, -14.6% (active); with A498 renal, -35.4% (active); in the assay with CCRF-CEM leukemia, 16.4%. Further, the growth in the assay on MOLT-4 leukemia is 11.6%.

These data come from PubChem BioAssay (NCI).
